A short description of experiment [1]: qHTS assay to identify small molecule antagonists of the androgen receptor (AR) signaling pathway using the MDA cell line in the presence of 0.5 nM R1881 - cell viability counter screen (AID 1259242). Note: nearly all actives have a fitted effect of over 45% in size. An outline of the steps: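 MDA-kb2 cells (human breast carcinoma, stably carrying MMTV-luciferase reporter) were exposed to compounds with 0.5 nM R1881 (final) for 16 hr at 37C, 0% CO2; viability then read as live-cell protease fluorescence (CellTiter-Fluor, 30 min) in the same wells.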

Experiment [2] has as its target Estrogen receptor (Homo sapiens) (UniProt P03372). Briefly: qHTS assay to identify small molecule antagonists of the estrogen receptor alpha (ER-alpha) signaling pathway using the BG1 cell line in the presence of 0.1 nM 17-beta-estradiol (AID 1259244). Note: nearly all actives have a fitted effect of over 50% in size. An outline of the steps:
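VM7Luc4E2 cells (endogenous full-length ER-alpha, stable 4xERE-luciferase) were grown 5 days in phenol red-free medium with charcoal-stripped FBS, then exposed 22 h at 37C to compounds plus 0.1 nM (final) 17beta-estradiol; ONE-Glo luminescence read-out.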

A short description of experiment [3]: qHTS assay to identify small molecule phospholipidosis (PLD) inducers (AID 1259344; active = well fitted curve in the direction sought with a large enough effect; an effect the other way counts as inactive or inconclusive). An outline of the steps:
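Fluorescent phospholipid staining (LipidTOX Red) measured by automated microscopy in fixed HepG2 cells after 24 h treatment; nuclei counterstained with Hoechst 33342; amiodarone as reference inducer.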

Experiment [4] can be described thus: qHTS assay to identify small molecule HDAC inhibitors (AID 1259364). Note: nearly all actives have a fitted effect of over 45% in size. Note: potency is the fitted concentration of half-maximal effect. An outline of the steps: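 Wild-type HCT-116 cells were plated overnight, exposed to compounds for 2 h at 37 °C, then given HDAC-Glo class I/II luminogenic reagent for 30 min at room temperature before luminescence was read.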
Experiment [5] can be described thus: qHTS assay to identify small molecule HDAC inhibitors - cell viability counter screen (AID 1259365). Note: series mostly up to about 92 µM; nearly all actives have a fitted effect of over 50% in size. An outline of the steps:
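To flag cytotoxic hits, 1,500 wild-type HCT-116 cells per well, plated the day before, receive test compounds for 2hr at 37 C before CellTiter-Glo reagent and a luminescence read.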

Experiment [6] is described as follows: qHTS assay to identify small molecule agonists of the sonic hedgehog signaling (Shh) pathway - cell viability counter screen (AID 1259366). Note: nearly all actives have a fitted effect of over 50% in size. Note: potency is the fitted concentration of half-maximal effect. The method in brief: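 Fluorescence from CellTiter-Fluor reports live cells in this counter screen. NIH/3T3-derived Gli1-Luc reporter cells receive test compounds for 24hr at 37C; reagent goes in at 23hr.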
Experiment [7] can be described thus: qHTS assay to identify small molecule antagonists of the sonic hedgehog signaling (Shh) pathway - cell viability counter screen (AID 1259367). Note: nearly all actives have a fitted effect of over 55% in size. Note: potency is the fitted concentration of half-maximal effect. The method in brief: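 Using CellTiter-Fluor, viability of Gli1-Luc reporter 3T3 cells is read by fluorescence in the wells used for the Shh luciferase assay. Treatment lasts 23 hr with conditioned medium, then reagent 1 hr at 37C.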

The nature of experiment [8]: qHTS assay to identify small molecule agonists of the sonic hedgehog signaling (Shh) pathway (AID 1259368; calls by dose curve; note: series mostly up to about 92 µM; nearly all actives have a fitted effect of over 15% in size). An outline of the steps: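 NIH/3T3-derived 3T3Gli1-Luc cells carrying a stably integrated Gli1 response element–firefly luciferase reporter were plated, left 4 hr at 37 C, then given compounds in DMSO for 24 hr. Luminescence was read 30 min after adding luciferase reagent.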

Experiment [9] can be described thus: qHTS assay to identify small molecule antagonists of the sonic hedgehog signaling (Shh) pathway (AID 1259369; calls by dose curve; note: nearly all actives have a fitted effect of over 45% in size; note: potency is the fitted concentration of half-maximal effect). The method in brief: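 NIH/3T3-derived 3T3Gli1-Luc cells with stably integrated Gli1-Luc reporter were preincubated 4hr at 37 C, then given compounds in DMSO plus Shh conditioned medium and incubated 24hr. Firefly luciferase luminescence read after 30min reagent at room temperature.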

Experiment [10] has as its target Estrogen receptor beta (Homo sapiens) (UniProt Q92731). The experiment is described as follows: qHTS assay to identify small molecule agonists of the estrogen receptor beta (ER-beta) signaling pathway (AID 1259377; active = well fitted activation curve with a large enough effect in the signal ratio in the repeat runs, not every such curve was filed as active; the % refers to the signal ratio; note: potency is the fitted concentration of half-maximal effect). An outline of the steps: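 Screening used GripTite ER-beta-UAS-bla cells held in 2% charcoal-stripped FBS medium. After overnight (16 hr) compound incubation at 37C, beta-lactamase activity was detected with a FRET substrate by fluorescence.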

The target is the same in experiment [11]. Briefly: qHTS assay to identify small molecule antagonists of the estrogen receptor beta (ER-beta) signaling pathway (AID 1259378; active = well fitted inhibition curve with a large enough effect in the signal ratio in the repeat runs, not every such curve was filed as active; the % refers to the signal ratio). The method in brief:
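Antagonist mode: compounds added to beta-lactamase reporter HEK293T ER-beta-UAS cells stimulated with E2 (1nM final), 16 hr at 37C. LiveBLAzer B/G FRET substrate, 2 hours room temperature, fluorescence read-out.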

Experiment [12] in a line: qHTS assay to identify small molecule agonists of the androgen receptor (AR) signaling pathway in the presence of an antagonist - cell viability counter screen (AID 1259379). Note: nearly all actives have a fitted effect of over 25% in size. Note: potency is the fitted concentration of half-maximal effect. An outline of the steps: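 MDA-kb2 human breast carcinoma cells (stable MMTV-luciferase, AR/GR responsive) were seeded 3,000 cells/well, pre-incubated 5 hr at 37C without CO2, then given 3.0uM nilutamide and compounds at 15 concentrations for 16 hr. Viability was read by CellTiter-Fluor fluorescence.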

Experiment [13] can be described thus: qHTS assay to identify small molecule agonists of the estrogen receptor beta (ER-beta) signaling pathway - cell viability counter screen (AID 1259380). Note: nearly all actives have a fitted effect of over 30% in size. Note: potency is the fitted concentration of half-maximal effect. An outline of the steps: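 ER-beta-UAS-bla HEK293T cells in medium with 2% charcoal-stripped FBS were preincubated 6 hr at 37C, dosed with compound in DMSO for 16 hr, then after the bla read, CellTiter-Glo was added for 30 min at room temperature; luminescence recorded.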

Experiment [14] is described as follows: qHTS assay to identify small molecule antagonists of the estrogen receptor beta (ER-beta) signaling pathway - cell viability counter screen (AID 1259382).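 Note: HEK293T cells carrying ER-beta-UAS-bla reporter stimulated with estradiol; series mostly up to about 92 µM; nearly all actives have a fitted effect of over 55% in size.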 The method in brief:
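ER-beta-UAS-bla HEK293T cells (2,000/well, 2% charcoal-stripped FBS) were pre-incubated 6 hr at 37C, then given compound plus 1nM final 17-beta-estradiol for 16 hr. Viability was read in the same wells by CellTiter-Glo luminescence after 30 min at room temperature.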

In experiment [15] the target is Estrogen receptor (Homo sapiens) (UniProt P03372). Briefly: qHTS assay to identify small molecule agonists of the estrogen receptor alpha (ER-alpha) signaling pathway in the presence of an antagonist (AID 1259383; calls by dose curve; note: top concentration of the series differs between compounds; nearly all actives have a fitted effect of over 15% in size). The method in brief: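 VM7Luc4E2 cells (endogenous full-length ER-alpha, 4×ERE-luciferase) were precultured 5 days in phenol red-free medium with 10% charcoal-stripped FBS, given 10.0nM ICI-182,780 (final), then treated with compounds at 15 concentrations for 22hr at 37C; luminescence read with ONE-Glo.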
Sequence of Estrogen receptor (Homo sapiens) (P03372 whole entry, looked up): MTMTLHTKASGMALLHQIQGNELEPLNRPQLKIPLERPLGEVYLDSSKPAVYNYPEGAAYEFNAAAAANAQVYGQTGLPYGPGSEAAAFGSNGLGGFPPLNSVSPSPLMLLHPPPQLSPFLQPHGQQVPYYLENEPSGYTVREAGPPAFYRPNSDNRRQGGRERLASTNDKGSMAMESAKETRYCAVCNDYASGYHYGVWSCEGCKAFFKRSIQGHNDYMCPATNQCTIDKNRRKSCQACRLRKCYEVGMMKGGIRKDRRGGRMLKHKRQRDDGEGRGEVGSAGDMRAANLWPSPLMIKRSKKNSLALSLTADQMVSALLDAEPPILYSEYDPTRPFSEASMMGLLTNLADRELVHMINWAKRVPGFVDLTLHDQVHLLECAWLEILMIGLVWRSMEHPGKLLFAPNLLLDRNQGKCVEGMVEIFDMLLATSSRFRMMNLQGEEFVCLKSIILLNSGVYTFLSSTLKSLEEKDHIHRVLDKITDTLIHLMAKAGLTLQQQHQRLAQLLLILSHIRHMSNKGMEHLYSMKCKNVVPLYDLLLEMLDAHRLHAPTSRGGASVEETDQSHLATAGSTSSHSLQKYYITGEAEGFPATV

Experiment [16] in a line: qHTS assay to identify small molecule antagonists of the estrogen receptor alpha (ER-alpha) signaling pathway using the BG1 cell line in the presence of 0.1 nM 17-beta-estradiol - cell viability counter screen (AID 1259241). Note: nearly all actives have a fitted effect of over 40% in size. Note: potency is the fitted concentration of half-maximal effect. The method in brief:
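CellTiter-Fluor read (30 min, 37C) on ER-alpha/ERE-luc VM7Luc4E2 cells; 22 hr compound treatment; agonist 0.1 nM E2 final; same-well multiplex.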

The nature of experiment [17]: qHTS assay to identify small molecule agonists or antagonists of the thyroid stimulating hormone receptor (TSHR) signaling pathway - wild type cell line counter screen (AID 1259384; calls by dose curve). The method in brief:
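Counter screen in untransfected Hek293: compounds (15-point titration, triplicate) plus phosphodiesterase inhibitor Ro20-1724 added after 18 h plating; 30 min RT. Intracellular cAMP via competitive d2/cryptate immunoassay, 1 h incubation.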

Experiment [18] concerns the target Thyrotropin receptor (Homo sapiens) (UniProt P16473). Briefly: qHTS assay to identify small molecule antagonists of the thyroid stimulating hormone receptor (TSHR) signaling pathway (AID 1259385; calls by dose curve; note: nearly all actives have a fitted effect of over 20% in size). The method in brief: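 Antagonist mode: compound-treated TSHR-expressing HEK293 cells were stimulated with 1.5 ng/mL TSH (final) in presence of Ro20-1724 for 30 min at RT. HTRF cAMP detection after 1 h; each compound tested at 15 concentrations, triplicate.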

Values without a mark were called inactive. Records with an inconclusive call do not appear. The source made the active and inactive calls. Unless noted, calls come from the whole dose curve; as a rule, active = well fitted curve in the direction sought with a large enough effect in the repeat runs; inconclusive = weak or mixed curves; inactive = no such curve, though single readings can be large; an effect the other way counts as inactive or inconclusive.

Sequence of Thyrotropin receptor (Homo sapiens) (P16473 whole entry, looked up): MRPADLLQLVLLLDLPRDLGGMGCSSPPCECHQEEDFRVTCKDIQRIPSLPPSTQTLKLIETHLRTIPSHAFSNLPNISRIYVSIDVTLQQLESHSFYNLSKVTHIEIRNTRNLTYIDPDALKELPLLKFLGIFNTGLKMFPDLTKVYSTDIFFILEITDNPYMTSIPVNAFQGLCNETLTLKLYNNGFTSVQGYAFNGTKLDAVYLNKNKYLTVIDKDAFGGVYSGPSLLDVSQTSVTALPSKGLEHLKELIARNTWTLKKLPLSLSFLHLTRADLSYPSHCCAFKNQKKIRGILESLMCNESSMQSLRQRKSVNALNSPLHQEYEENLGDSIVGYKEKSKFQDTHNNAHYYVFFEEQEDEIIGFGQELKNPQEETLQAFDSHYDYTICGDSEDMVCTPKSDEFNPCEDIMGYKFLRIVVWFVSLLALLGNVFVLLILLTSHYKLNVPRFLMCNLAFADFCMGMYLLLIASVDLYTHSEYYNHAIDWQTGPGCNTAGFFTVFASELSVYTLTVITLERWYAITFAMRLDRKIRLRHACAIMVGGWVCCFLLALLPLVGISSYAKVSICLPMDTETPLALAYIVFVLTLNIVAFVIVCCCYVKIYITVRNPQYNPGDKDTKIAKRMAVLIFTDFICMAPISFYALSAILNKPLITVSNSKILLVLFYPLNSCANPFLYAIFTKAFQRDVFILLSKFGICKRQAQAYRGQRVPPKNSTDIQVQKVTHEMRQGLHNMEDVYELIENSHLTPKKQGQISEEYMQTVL
Sequence of Estrogen receptor beta (Homo sapiens) (Q92731 whole entry, looked up): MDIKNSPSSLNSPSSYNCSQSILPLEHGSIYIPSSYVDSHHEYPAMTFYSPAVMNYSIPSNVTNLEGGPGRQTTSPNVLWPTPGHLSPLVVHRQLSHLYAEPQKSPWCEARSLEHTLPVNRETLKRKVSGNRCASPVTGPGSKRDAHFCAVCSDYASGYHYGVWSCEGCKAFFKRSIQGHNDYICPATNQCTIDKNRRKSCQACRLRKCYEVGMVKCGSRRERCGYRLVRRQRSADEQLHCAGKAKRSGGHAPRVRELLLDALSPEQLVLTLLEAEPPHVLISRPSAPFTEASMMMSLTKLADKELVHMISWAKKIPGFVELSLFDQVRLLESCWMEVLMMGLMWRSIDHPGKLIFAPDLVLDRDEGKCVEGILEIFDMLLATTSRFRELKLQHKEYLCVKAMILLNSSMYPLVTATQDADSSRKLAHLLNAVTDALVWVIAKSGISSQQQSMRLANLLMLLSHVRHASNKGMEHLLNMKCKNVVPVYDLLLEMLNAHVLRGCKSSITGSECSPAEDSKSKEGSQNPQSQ

For the compound `CCCCC1=NC2(CCCC2)C(=O)N1Cc1ccc(-c2ccccc2-c2nn[nH]n2)cc1`, the Potency entry in experiment [1], in [2], in [3], in experiment [4], in experiment [5] and in experiment [9] was “inactive” in each case. For the same compound, the Potency entry in experiment [10], in [11], in [12], in experiment [13], in [14] and in experiment [15] was “inactive” each time. The Potency is 4.22 µM (active) in experiment [6] and 6.68 µM (active) in experiment [7]. Further, in [8], the call was inactive.
Regarding `COCC(C)OC(C)=O` (stereo not drawn), the Potency entry in experiment [1], in [2], in experiment [4], in [5], in [6] and in experiment [7] was “inactive” throughout. For the same compound, the Potency result in experiment [9], in [10], in experiment [11], in [12], in experiment [13] and in experiment [14] was “inactive” in each case. In addition, the Potency result in [15] was “inactive”. In experiment [8], the outcome was inactive.
On to `CCCCC`, for which the Potency result in experiment [16], in experiment [3], in [5], in [6], in [10] and in [11] was “inactive” in each case. The Potency entry in experiment [12], in [13], in [14] and in [17] was “inactive” throughout. In experiment [4], the Potency was 1.69 µM (active). For the same compound, the compound was classed as inactive in [8].
Consider `O=C(OCCCCCCOC(=O)c1ccccc1)c1ccccc1`, for which the Potency result in [16], in experiment [4], in experiment [6], in [12], in experiment [13] and in [14] was “inactive” in each case. For the same compound, the Potency entry in experiment [15] and in experiment [18] was “inactive” in each case. For the same compound, the compound was classed as inactive in experiment [8]. In addition, the Potency in experiment [9] is 27.3 µM (active).
Regarding `C#C[C@]1(O)CC[C@H]2[C@@H]3CCc4cc(OC5CCCC5)ccc4[C@H]3CC[C@@]21C`, the Potency result in experiment [16], in [3], in experiment [5], in [6], in [7] and in experiment [9] was “inactive” each time. Besides, the Potency entry in experiment [12] and in experiment [17] was “inactive” throughout. Moreover, the compound was classed as inactive in experiment [8]. Also, the results for the Potency in experiment [10] and in experiment [13] were 6.68 µM (active) and 29.8 µM (active), respectively.
On to `NC(=O)C(c1ccccc1)(c1ccccc1)[C@@H]1CCN(CCc2ccc3c(c2)CCO3)C1`, for which the Potency result in experiment [16], in [2], in experiment [5], in experiment [7], in experiment [12] and in [13] was “inactive” each time. The Potency result in experiment [14], in experiment [15], in [17] and in experiment [18] was “inactive” throughout. Further, the compound was classed as inactive in experiment [8].
For the compound `c1cc(CCCc2ccncc2)ccn1`, the Potency entry in experiment [16], in experiment [2], in [5], in experiment [7], in experiment [9] and in experiment [10] was “inactive” throughout. The Potency entry in [11], in experiment [13], in [14], in [15] and in [17] was “inactive” each time. Further, the compound was classed as inactive in experiment [8].
`CCOc1ccc(N=Nc2ccc(/C=C/c3ccc(N=Nc4ccc(OCC)cc4)cc3S(=O)(=O)O)c(S(=O)(=O)O)c2)cc1`: the results for the Potency in [16], in [7] and in experiment [12] were 24 µM (active), 21.4 µM (active) and 21.4 µM (active), respectively. Also, the call in [8] was inactive. Further, the Potency result in experiment [13], in experiment [14] and in experiment [18] was “inactive” in each case.
In the case of `CCO[Si](CCCCl)(OCC)OCC`, the Potency entry in experiment [1], in experiment [2], in experiment [4], in [5], in experiment [6] and in experiment [7] was “inactive” in each case. Also, the Potency entry in experiment [9], in experiment [10], in [11], in experiment [12], in experiment [13] and in [14] was “inactive” in each case. The Potency result in experiment [15], in experiment [17] and in experiment [18] was “inactive” in each case. For the same compound, in experiment [8], the compound was classed as inactive.
